FLuc inh: Firefly luciferase inhibition profiling of diverse chemical library using quantitative high-throughput screening. Luciferin 4-monooxygenase (Photinus pyralis), P08659. purified P. pyralis luciferase, luminescence, biochemical. Potency, µM (doses to about 115 µM), usual class: inhibitors. 76,000 tested, 2.5% active; further: nearly all actives have a fitted effect of over 65% in size
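Luminescence read by CCD imager after adding enzyme (10nM final) to wells holding compound, titrated in qHTS. Substrates 10uM each D-luciferin and ATP; buffer 50mM Tris acetate pH 7.5, 10mM Mg acetate, Tween-20, BSA.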
HEK cytotox: Cytotoxic Profiling in HEK 293 Cell Line of Diverse Libraries Using Quantitative High-Throughput Screening | Potency, µM (series often up to 115 µM), without a hit: top-dose activity change, negative = cytotoxicity, hits mostly inhibitors | HEK 293 viability, ATP luminescence (CellTiter-Glo), 48-72 h | AID 1345083, 2018 | 94,000 tested, 6.6% active; further: nearly all actives have a fitted effect of over 60% in size
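Read-out: CellTiter-Glo ATP luminescence. Cells: HEK 293, 250 cells/well. Exposure: 48 or 72 hr, 37 degree Celsius.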
NPR1 antag: Natriuretic polypeptide receptor (hNpr1) antagonism - Primary qHTS; HEK293 hNpr1 GloSensor cGMP, ANP-stimulated luminescence; Potency, µM (titrated, usually from 46.3 µM), without a hit: at the highest dose activity change, negative = inhibition, actives largely listed as inhibitors; 76,000 tested, 1.6% active; calls by dose curve; further: nearly all actives have a fitted effect of over 60% in size
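Compound pre-incubated 30 min at room temperature on GloSensor-loaded HEK293 cells stably carrying hNpr1 and the pGS-40F cGMP biosensor. Stimulation uses hNppA at 0.1 nM final; luminescence is taken at baseline and 20 min post-agonist.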
NIH3T3 tox: Cytotoxic Profiling in NIH 3T3 Cell Line of Diverse Libraries Using Quantitative High-Throughput Screening; Potency, µM (series often up to 96.7 µM), inactives show at the top dose activity change, negative = cytotoxicity, usual class: inhibitors; AID 1345082, 2018; NIH 3T3 viability, CellTiter-Glo ATP luminescence, 48-72 h; 94,000 tested, 4.3% active; further: nearly all actives have a fitted effect of over 55% in size
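NIH 3T3 cells at 400 cells/well received 23 nL of compound by pintool and were incubated 48 or 72 h at 37 °C. Viability was read as ATP-coupled CellTiter-Glo luminescence.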
* = called active by the depositor; i = inactive; ? = inconclusive; / = no result given; [ ] = remark or other dose. An excerpt weighted towards active compounds, which were near 11% of everything screened. Unless noted, the call rests on the fitted dose curve; in most records, active means well fitted curve in the direction sought with a large enough effect; inconclusive means small, poorly fitted or top-dose-only effect, or another doubt; inactive means no such curve, though single readings can be large; an effect the other way counts as inactive or inconclusive. On the % scale 0 is the no-effect control and ±100 the full control effect; potency means the concentration at half of the fitted maximal effect.

SMILES	FLuc inh	HEK cytotox	NPR1 antag	NIH3T3 tox
COCCN1C(=O)CCC2(CNC(=O)COc3ccc(F)cc3)CCCC=C12 (centres undefined)	i	-1%	3%	-11%
Cc1nn(-c2ccccn2)c(C)c1[C@@H]1C=C[C@@H](NC(=O)NCc2ccccc2)C1	?	?	-26%[70.6 µM]	?
COc1ccc2nc(C[C@@H]3C[C@@H](C(C)C)[C@H](CN4C(=O)C(C)=C(C)C4=O)C=C3C)[nH]c2c1	i	?	-17%	?
CN1c2cc(C(=O)Nc3ccc(Oc4ccccc4)cc3)ccc2C(=O)N2CCCCC21 (centres undefined)	50µM*	?	?	?
COc1ccc(CN2CCOc3nc(-c4cccc(C#N)c4)ncc3C2=O)cc1	i	100µM*	-26%[70.6 µM]	?
Cc1ccc(C(=O)N2CCCC3(CCNCC3)CC2)cc1Cl	i	?	-1%	79µM*
C=CCCC(=O)N1C[C@@H](C(=O)OCC)[C@@H]2Oc3ccccc3[C@@H]21	/	-4%	/	?
CC(=O)N1CCN(c2nc3c(s2)CC(C(=O)NCc2ccc(C(C)C)cc2)CC3)CC1 (centres undefined)	i	45µM*	?	?
COC(=O)c1ccc2c(c1)nc1n2[C@@H](CNCc2ccc(F)c(F)c2)COC1	i	?	-15%[70.6 µM]	?
O=C(NCCN1CCCCC1)c1ccc(N2CC3CC(C2)[C@H]2CCCC(=O)N2C3)nc1 (some centres undefined)	i	0%	5%	1%
CN1CCC2(C1)CN(Cc1ccccc1)c1ccc(C(=O)NC3CCC(O)CC3)cc12 (centres undefined)	i	?	-2%[70.6 µM]	-17%[138 µM]
COc1cc(CNC(=O)c2cccc3c2CCN3C(=O)C2CC2)cc(OC)c1	i	45µM*	-12%	-17%
CC1(C)[C@H]2CC[C@@H](CNC(=O)c3ccccc3)[C@@H]1C2	i	?	1%[70.6 µM]	?
COc1ccc(-c2cc(N3CCN(C(=O)c4ccc(C)cc4C)CC3)n[nH]2)cc1	i	40µM*	?	?
CCCCc1cc(C[C@H]2CNCC[C@H]2CC(=O)Nc2ccccc2)no1	i	63µM*	-9%[70.6 µM]	?
CN(C)C(=O)N1CCN(C(=O)c2nc3cccnc3n(Cc3ccccc3)c2=O)CC1	/	-12%	/	-7%
Cc1nc(-c2ccc(F)cc2)n(CC(=O)Nc2ccc(F)cc2)c(=O)c1CCO	i	?	-6%	?
O=C(C1CCN(Cc2ccccc2-c2ccccc2F)CC1)N1CCN(Cc2ccccc2)CC1	/	35µM*	/	25µM*
CN(C)c1cc(=O)c2ccnc(-c3ccc(O)c(F)c3)c2o1	i	0%[172 µM]	-2%[70.6 µM]	32µM*
CCc1cccc2c(C(CC(=O)N3CCC(C)CC3)c3cccc(C)c3)c[nH]c12 (centres undefined)	i	35µM*	3%	?
Cn1ncc2c(C(=O)NCc3ccc(F)cc3)cc(-c3ccccc3F)nc21	/	-12%	/	?
CC#CCn1cc2c3c(cccc31)[C@H](CC(C)C)N[C@H](C(=O)NC1CCCC1)C2	i	45µM*	-9%[70.6 µM]	35µM*
CN(c1cc(=O)c2ccnc(-c3ccc(O)c(F)c3)c2o1)C1CCOCC1	i	-19%[172 µM]	-3%[70.6 µM]	8.9µM*
COCCNC(=O)c1nc2c(o1)CCN(Cc1cc(C)cc(F)c1)CC2	i	?	-11%[70.6 µM]	?
COc1ccc(Cn2c(=O)c(C(=O)N3CCN(C(=O)N(C)C)CC3)nc3cccnc32)cc1	/	i	/	2%
SMILES	FLuc inh	HEK cytotox	NPR1 antag	NIH3T3 tox
O=C(NC(C(=O)Nc1ccccc1)C1CCN(C(=O)c2cccc(F)c2)CC1)c1ccc(F)cc1 (centres undefined)	i	-15%	-17%	-29%
COc1cccc(C(=O)N2CCCC(C(=O)N3CCC(N4Cc5cccn5C4=O)CC3)C2)c1 (centres undefined)	/	?	/	-14%
CC(C)CCNC(=O)c1cnc2c(c1)N(C(=O)Cc1ccc(C(C)C)cc1)CCC2	i	100µM*	-23%[70.6 µM]	100µM*
CCCNC(=O)N1CCCCCNC(=O)CC1c1ccccc1 (centres undefined)	i	2%	3%	-4%
COC[C@@H]1CN(Cc2cccc(OC)c2OC)C[C@H]1c1ccncc1	i	40µM*	-17%	?
COCCCn1c(=O)c(C(=O)N2CCN(C(=O)C(C)(C)C)CC2)nc2cccnc21	/	-3%	/	-10%
O=C(Nc1ccc(F)c(Cl)c1)c1cnc(-c2ccccc2)nc1-c1ccncc1	i	35µM*	?	25µM*

Source: PubChem
